The record followed here is PubChem BioAssay (NCATS).

Each structure is given as a SMILES string. Records with an inconclusive call do not appear. Calls of active or inactive are those of the source. Calls come from the whole dose curve; as a rule, active = well fitted inhibition curve with a large enough effect; inconclusive = small, poorly fitted or top-dose-only effect; inactive = flat fitted curve, though single readings scatter.

Common to all, as to test: qHTS profiling for inhibitors of Plasmodium falciparum proliferation (AID 504749); note: nearly all actives have a fitted effect of over 60% in size
Common to all, as to conditions: P. falciparum in erythrocytes, SYBR Green DNA, 72 h; series mostly up to 28.7 µM

One experiment has as its system CP266. The method in brief:
(§1)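 Each compound contacts P. falciparum-infected red blood cells for 72 h at 37 C; lysis buffer (Tris, EDTA, saponin, Triton X, SYBR Green I) is added and fluorescence measured next morning; values normalized to controls.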

For the next experiment, the system named is CP297. The gist of the method:
as §1

Another experiment concerns DIV14. The gist of the method: as §1
A further experiment deals with DIV30. The method in brief:
as §1

The subject of a further experiment is Dd2. The gist of the method:
as §1

The next experiment has as its system GB4. The gist of the method:
as §1

A further experiment concerns ICS. The method in brief:
as §1

The next experiment has as its system PAD. The gist of the method:
as §1

The next experiment relates to AA1029. The method in brief:
as §1

The subject of the next experiment is AS120. The gist of the method:
as §1

In the next experiment the test system is ATS95. The gist of the method:
as §1

The subject of another experiment is CP194. The gist of the method: as §1
A further experiment relates to CP247. The method in brief: as §1
Another experiment deals with CP260. The method in brief: as §1
For the next experiment, the system named is DFO2036. The gist of the method: as §1
A further experiment deals with P93_24. The gist of the method:
as §1

Another experiment relates to P94_40. The gist of the method: as §1
A further experiment has as its system PC26. The method in brief:
as §1

For the next experiment, the system named is SC27B. The method in brief:
as §1

The test system of another experiment is TAB165. The method in brief: as §1
Potency is the fitted concentration of half-maximal effect.

Take `CCC(=O)OC1(c2ccccc2)CCN(C)CC1C` (centres undefined): the Potency result with CP266, in the experiment with DIV14, in the experiment on DIV30, in the experiment on ICS and with PAD was “inactive” each time. The Potency was 12000 nM (active) in the experiment with CP297, 5620 nM (active) in the experiment on Dd2 and 7570 nM (active) in the experiment with GB4.

Regarding `CC12CCC3C4CCC(=O)C(O)=C4CCC3C1CCC2OC(=O)CCC1CCCC1` (centres undefined), the Potency entry in the experiment with AA1029, in the experiment on AS120, with ATS95, in the experiment with CP194, with CP247 and with CP260 was “inactive” throughout. The Potency result in the experiment on CP266, in the experiment with CP297, in the experiment with DFO2036, in the experiment on DIV14, with DIV30 and with GB4 was “inactive” in each case. Also, the Potency entry with P93_24, with P94_40, in the experiment with PAD, with PC26, with SC27B and in the experiment with TAB165 was “inactive” in each case.

For the molecule `CN(C)C1C(=O)C(C(N)=O)C(=O)C2(O)C(=O)C3C(=O)c4c(O)cccc4C(C)(O)C3C(O)C12` (centres undefined), the Potency entry in the experiment on AS120, in the experiment on CP194, in the experiment on CP297, in the experiment with PC26 and with SC27B was “inactive” in each case. Further, the Potency with Dd2 was 3550 nM (active); with ICS it was 2820 nM (active).

As to `CCCC(C)C1(CC)C(=O)NC(=S)NC1=O` (centres undefined), the Potency result in the experiment with AA1029, in the experiment with AS120, with ATS95, with CP194, in the experiment with CP247 and in the experiment on CP260 was “inactive” in each case. Moreover, the Potency result in the experiment on CP266, in the experiment with CP297, with DFO2036, in the experiment with DIV14, in the experiment on DIV30 and in the experiment on Dd2 was “inactive” throughout. For the same molecule, the Potency entry with GB4, with ICS, in the experiment with P93_24, in the experiment with P94_40, with PAD and in the experiment with PC26 was “inactive” throughout. Also, the Potency entry in the experiment on SC27B and with TAB165 was “inactive” in each case.

In the case of `C#C[C@]1(O)CC[C@H]2[C@@H]3CCC4=CC(=O)CCC4(C)[C@H]3CCC21C` (some centres undefined), the Potency result in the experiment on AA1029, with AS120, in the experiment on ATS95, in the experiment on CP194, in the experiment on CP260 and in the experiment on CP266 was “inactive” in each case. For the same molecule, the Potency result in the experiment on DFO2036, in the experiment with DIV14, in the experiment with DIV30, in the experiment on Dd2, with GB4 and in the experiment with ICS was “inactive” in each case. For the same molecule, the Potency entry in the experiment with P93_24, in the experiment on P94_40, in the experiment with PAD, in the experiment on PC26, in the experiment with SC27B and in the experiment on TAB165 was “inactive” each time.

Turning to `CN(C)[C@@H](Cc1ccccc1)c1ccccc1`, the Potency entry in the experiment with AS120, in the experiment on ATS95, in the experiment with CP194, in the experiment on CP260, in the experiment on CP266 and in the experiment on DFO2036 was “inactive” in each case. For the same molecule, the Potency result in the experiment on DIV30, in the experiment with ICS, in the experiment with P94_40, with PAD, in the experiment with PC26 and in the experiment on SC27B was “inactive” throughout. Also, the Potency result with TAB165 is “inactive”. For the same molecule, the Potency with CP247 and with Dd2 was 10000 nM (active) throughout.

For `C[C@]12CCC3C(CCC4=C(Cl)C(=O)CC[C@@]43C)C1CCC2O` (some centres undefined), the Potency result with AA1029, in the experiment with AS120, in the experiment on ATS95, with CP194, in the experiment with CP247 and in the experiment on CP260 was “inactive” throughout. Further, the Potency result with CP266, in the experiment on CP297, in the experiment on DFO2036, in the experiment on DIV14, in the experiment on DIV30 and in the experiment with Dd2 was “inactive” in each case. Moreover, the Potency entry in the experiment with GB4, with ICS, with P93_24, with P94_40, with PAD and in the experiment with PC26 was “inactive” in each case. The Potency result in the experiment with SC27B and in the experiment on TAB165 was “inactive” throughout.

Turning to `COC(=O)C1C(OC(=O)c2ccccc2)CC2CCC1N2C` (centres undefined), the Potency entry with AA1029, in the experiment on AS120, in the experiment on ATS95, in the experiment with CP194, in the experiment on CP247 and with CP260 was “inactive” in each case. The Potency result with CP266, in the experiment on CP297, in the experiment on DFO2036, with DIV14, in the experiment with DIV30 and in the experiment with Dd2 was “inactive” each time. Further, the Potency entry with GB4, with ICS, with P93_24, in the experiment on P94_40, in the experiment with PAD and with PC26 was “inactive” in each case. Further, the Potency entry in the experiment with SC27B and in the experiment on TAB165 was “inactive” each time.

Regarding `CCC/C=C/C=C/C(=O)OC1/C(=C/C(=O)OC)CC2CC(C(C)O)OC(=O)CC(O)CC3CC(OC(C)=O)C(C)(C)C(O)(CC4C/C(=C/C(=O)OC)CC(/C=C\C(C)(C)C1(O)O2)O4)O3` (centres undefined), the Potency with AA1029 was 1780 nM (active); with AS120, 1000 nM (active); with ATS95, 2510 nM (active); in the experiment with CP247, 2820 nM (active); in the experiment on CP260, 2820 nM (active); in the experiment with CP297 it was 1690 nM (active). For the same molecule, the Potency in the experiment on DFO2036 was 1260 nM (active); with DIV14, 1070 nM (active); in the experiment on DIV30, 1070 nM (active); in the experiment on Dd2, 2240 nM (active); in the experiment on GB4, 1510 nM (active); in the experiment on ICS, 562 nM (active). The Potency was 2240 nM (active) in the experiment on P93_24; 2240 nM (active) in the experiment with P94_40; 1780 nM (active) with PAD; 953 nM (active) with PC26; 2510 nM (active) with SC27B; 1410 nM (active) in the experiment on TAB165.

In the case of `CC(C)=CC1C(C(=O)OCc2coc(Cc3ccccc3)c2)C1(C)C` (centres undefined), the Potency entry with AA1029, with ATS95, with CP194, with CP247, in the experiment with CP260 and with CP266 was “inactive” each time. The Potency entry in the experiment with CP297, in the experiment on DFO2036, in the experiment with DIV14, in the experiment on DIV30, with Dd2 and in the experiment with GB4 was “inactive” in each case. For the same molecule, the Potency result in the experiment with P93_24, in the experiment on P94_40, in the experiment on PAD and with PC26 was “inactive” throughout.

With `CC(=O)[C@H]1CC[C@H]2C3CC[C@H]4C[C@H](O)CC[C@]4(C)C3CC[C@]12C` (some centres undefined), the Potency result in the experiment on AA1029, with AS120, in the experiment with ATS95, in the experiment with CP194, in the experiment with CP247 and with CP266 was “inactive” each time. In addition, the Potency result with CP297, with DFO2036, with DIV14, in the experiment on DIV30, in the experiment with Dd2 and in the experiment with GB4 was “inactive” each time. For the same molecule, the Potency entry in the experiment with ICS, in the experiment on P93_24, with P94_40, with PAD, with PC26 and with SC27B was “inactive” in each case. For the same molecule, in the experiment with TAB165, the Potency entry was “inactive”.

Take `CC(=O)Oc1ccc2c3c1OC1[C@@H](OC(C)=O)C=C[C@H]4[C@H](C2)N(C)CC[C@]314` (some centres undefined): the Potency entry in the experiment on AA1029, in the experiment on AS120, in the experiment on ATS95, in the experiment on CP194, with CP247 and with CP260 was “inactive” each time. Further, the Potency entry with CP266, in the experiment with CP297, in the experiment with DFO2036, with DIV14, in the experiment with DIV30 and in the experiment with Dd2 was “inactive” throughout. For the same molecule, the Potency result in the experiment on GB4, in the experiment with ICS, in the experiment with P93_24, with P94_40, with PAD and in the experiment on PC26 was “inactive” in each case. Besides, the Potency result in the experiment on SC27B and with TAB165 was “inactive” throughout.
